Laboratory results published in the supplement of paper PMC10849652.
About 7,900 targets were measured; listed, in parts, are those with a hit and a random draw of the rest. About 0.6% of all pairs of compound and target were hits.

How the values were obtained:
Test in all cases: log2 fold change, soluble protein after heating vs DMSO (PISA); higher = thermal stabilisation; K562 cells, 10 uM, 30 min; active = over 0.2 and 3.5 SD of the protein, either way, in both replicates (recomputed)
[1] = compound: NC(=O)Nc1cc(-c2cccc(F)c2)sc1C(=O)N[C@H]1CCCNC1
Method in brief: (§1)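 Thermal stability values are relative to control samples and come from duplicates. They are expressed as log2 fold changes. For measurement, K562 cells (2×10^6 cells/mL) received 10 μM compound for 30 min, and aliquots were heated for 3 min over 48°C-58°C, pooled, and extracted at 4°C in PBS with 0.5% NP-40. Soluble protein, the supernatant after 21,000xg for 90 min, was quantified by TMTpro 16plex LC-MS/MS with equalised channel sums.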

[2] = compound: NC(=O)c1cnc(N[C@@H]2CCCC[C@@H]2N)nc1Nc1cccc(-n2nccn2)c1
Method in brief: as §1

[3] = compound: NC1(c2ccc(-c3nc4ccn5c(=O)[nH]nc5c4cc3-c3ccccc3)cc2)CCC1
Method in brief: as §1

[4] = compound: NCC(=O)Nc1ccc(-n2nc(C(F)(F)F)cc2-c2ccc3c(ccc4ccccc43)c2)cc1
Method in brief: as §1

entinostat = compound: Nc1ccccc1NC(=O)c1ccc(CNC(=O)OCc2cccnc2)cc1 [entinostat]
Method in brief: as §1

vorinostat = compound: O=C(CCCCCCC(=O)Nc1ccccc1)NO [vorinostat]
Method in brief: as §1

citarinostat = compound: O=C(CCCCCCNC(=O)c1cnc(N(c2ccccc2)c2ccccc2Cl)nc1)NO [citarinostat]
Method in brief: as §1

silmitasertib = compound: O=C(O)c1ccc2c(c1)nc(Nc1cccc(Cl)c1)c1ccncc12 [silmitasertib]
Method in brief: as §1

[5] = compound: O=C1NC(=O)C(c2cnc3ccccn23)=C1c1cn2c3c(cc(F)cc13)CN(C(=O)N1CCCCC1)CC2
Method in brief: as §1

[6] = compound: c1cc(OCCN2CCCCC2)cc(-c2n[nH]c3ccc(-c4nnc[nH]4)cc23)c1
Method in brief: as §1

Measured: log2 fold change

RPP14 (UniProt O95059)
inactive: [1] 0.063 | [2] -0.006 | [3] -0.003 | [4] 0.138 | entinostat -0.065 | vorinostat -0.033 | citarinostat 0.051 | silmitasertib 0.06 | [5] 0.027 | [6] -0.107

SDCBP (UniProt O00560)
inactive: [1] -0.027 | [2] -0.017 | [3] -0.207 | [4] -0.189 | entinostat 0.007 | vorinostat 0.063 | citarinostat -0.014 | silmitasertib 0.073 | [5] 0.028 | [6] -0.08

RBM4 (UniProt Q9BWF3)
inactive: [1] 0.015 | [2] -0.031 | [3] -0.017 | [4] -0.033 | entinostat 0.023 | vorinostat 0.06 | citarinostat -0.015 | silmitasertib 0.095 | [5] -0.002 | [6] -0.092

SH3PXD2B (UniProt A1X283)
Sequence of UniProt A1X283 (A1X283 whole entry, looked up): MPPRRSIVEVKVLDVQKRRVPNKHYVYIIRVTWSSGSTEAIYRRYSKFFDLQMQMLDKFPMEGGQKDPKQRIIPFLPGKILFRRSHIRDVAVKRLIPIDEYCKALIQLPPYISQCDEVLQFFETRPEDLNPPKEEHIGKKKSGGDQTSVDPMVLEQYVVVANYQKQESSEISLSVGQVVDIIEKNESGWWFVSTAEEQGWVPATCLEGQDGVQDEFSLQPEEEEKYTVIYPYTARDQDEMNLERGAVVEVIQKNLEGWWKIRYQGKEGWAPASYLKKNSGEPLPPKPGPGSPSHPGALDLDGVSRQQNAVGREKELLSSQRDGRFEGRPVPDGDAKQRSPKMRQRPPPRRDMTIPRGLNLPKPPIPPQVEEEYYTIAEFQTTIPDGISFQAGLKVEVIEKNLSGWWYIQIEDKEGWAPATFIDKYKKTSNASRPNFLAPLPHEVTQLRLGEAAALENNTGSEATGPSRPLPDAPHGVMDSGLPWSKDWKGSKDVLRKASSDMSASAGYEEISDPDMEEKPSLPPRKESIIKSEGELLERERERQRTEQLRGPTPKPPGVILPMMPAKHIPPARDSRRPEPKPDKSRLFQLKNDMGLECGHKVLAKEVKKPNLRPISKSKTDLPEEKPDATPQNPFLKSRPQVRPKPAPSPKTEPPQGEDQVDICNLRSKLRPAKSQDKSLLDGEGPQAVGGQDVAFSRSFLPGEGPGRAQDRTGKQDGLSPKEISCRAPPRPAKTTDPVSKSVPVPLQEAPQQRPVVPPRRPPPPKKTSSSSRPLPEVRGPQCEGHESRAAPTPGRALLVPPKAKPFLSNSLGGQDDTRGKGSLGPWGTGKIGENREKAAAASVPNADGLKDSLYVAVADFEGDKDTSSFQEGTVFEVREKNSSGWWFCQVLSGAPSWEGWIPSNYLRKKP
inactive: [1] 0.066 | [2] 0.248 | [3] -0.082 | [4] 0.052 | entinostat -0.056 | vorinostat -0.128 | citarinostat 0.032 | silmitasertib -0.108 | [5] 0.009 | [6] 0.026

RPA3 (UniProt P35244)
Sequence of UniProt P35244 (P35244 whole entry, looked up): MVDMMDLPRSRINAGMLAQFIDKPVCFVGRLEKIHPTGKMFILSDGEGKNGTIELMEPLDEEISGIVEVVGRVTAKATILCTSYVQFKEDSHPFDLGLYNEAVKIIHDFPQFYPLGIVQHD
active: [4] 0.371
inactive: [1] 0.044 | [2] 0.086 | [3] -0.021 | entinostat 0.102 | vorinostat -0.005 | citarinostat 0.1 | silmitasertib -0.007 | [5] -0.164 | [6] -0.071

RPS13 (UniProt P62277)
inactive: [1] 0.058 | [2] 0.093 | [3] 0.246 | [4] 0.115 | entinostat -0.062 | vorinostat 0.019 | citarinostat -0.121 | silmitasertib -0.022 | [5] 0.091 | [6] -0.182

SIRT2 (UniProt Q8IXJ6)
inactive: [1] -0.048 | [2] 0.023 | [3] -0.07 | [4] -0.066 | entinostat -0.02 | vorinostat -0.039 | citarinostat -0.022 | silmitasertib -0.035 | [5] -0.035 | [6] 0.033

SEC16A isoform 5 (UniProt O15027)
inactive: [1] 0.006 | [2] -0.072 | [3] -0.14 | [4] 0.055 | entinostat 0.071 | vorinostat 0.154 | citarinostat 0.071 | silmitasertib -0.007 | [5] 0.191 | [6] -0.022

RPS20 isoform 2 (UniProt P60866)
inactive: [1] -0.012 | [2] 0.056 | [3] 0.151 | [4] 0.037 | entinostat -0.029 | vorinostat 0.012 | citarinostat -0.091 | silmitasertib -0.006 | [5] 0.072 | [6] -0.1

RBM39 (UniProt Q14498)
inactive: [1] -0.141 | [2] -0.079 | [3] 0.023 | [4] -0.152 | entinostat 0.02 | vorinostat 0.062 | citarinostat 0.105 | silmitasertib -0.083 | [5] 0.049 | [6] -0.144

RAVER1 (UniProt E9PAU2)
inactive: [1] -0.063 | [2] -0.35 | [3] -0.1 | [4] -0.32 | entinostat 0.211 | vorinostat 0.207 | citarinostat 0.166 | silmitasertib -0.022 | [5] -0.244 | [6] -0.088

RFC3 (UniProt P40938)
Sequence of UniProt P40938 (P40938 whole entry, looked up): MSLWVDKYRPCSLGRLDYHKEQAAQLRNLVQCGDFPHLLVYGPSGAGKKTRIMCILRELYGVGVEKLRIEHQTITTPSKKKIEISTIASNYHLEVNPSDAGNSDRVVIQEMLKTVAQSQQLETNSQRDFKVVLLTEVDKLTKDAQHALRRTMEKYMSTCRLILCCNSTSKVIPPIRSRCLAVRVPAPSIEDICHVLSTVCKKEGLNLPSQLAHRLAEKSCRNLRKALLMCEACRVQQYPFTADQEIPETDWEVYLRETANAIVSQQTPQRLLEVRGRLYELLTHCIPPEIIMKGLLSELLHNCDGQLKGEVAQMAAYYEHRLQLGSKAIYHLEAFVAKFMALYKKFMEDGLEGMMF
inactive: [1] -0.001 | [2] -0.039 | [3] -0.078 | [4] -0.023 | entinostat -0.028 | vorinostat 0.028 | citarinostat 0.077 | silmitasertib -0.006 | [5] -0.039 | [6] -0.013

SCO2 (UniProt O43819)
Sequence of UniProt O43819 (O43819 whole entry, looked up): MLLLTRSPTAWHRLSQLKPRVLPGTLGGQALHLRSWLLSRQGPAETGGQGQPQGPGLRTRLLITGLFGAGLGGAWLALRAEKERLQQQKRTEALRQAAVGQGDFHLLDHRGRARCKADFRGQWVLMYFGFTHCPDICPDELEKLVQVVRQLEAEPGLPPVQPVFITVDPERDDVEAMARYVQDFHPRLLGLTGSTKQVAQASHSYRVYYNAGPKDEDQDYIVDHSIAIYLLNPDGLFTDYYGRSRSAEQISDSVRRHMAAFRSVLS
inactive: [2] -0.078 | [3] 0.015 | [4] 0.006 | entinostat -0.266 | vorinostat 0.011 | citarinostat -0.001 | silmitasertib -0.078 | [5] -0.092 | [6] 0.118
active: [1] -0.598

RDH10 (UniProt Q8IZV5)
inactive: [1] -0.033 | [2] -0.017 | [3] -0.016 | [4] 0.015 | entinostat 0.015 | vorinostat -0.069 | citarinostat -0.019 | silmitasertib -0.097 | [5] -0.039 | [6] 0.012

ROCK2 (UniProt O75116)
Sequence of UniProt O75116 (O75116 whole entry, looked up): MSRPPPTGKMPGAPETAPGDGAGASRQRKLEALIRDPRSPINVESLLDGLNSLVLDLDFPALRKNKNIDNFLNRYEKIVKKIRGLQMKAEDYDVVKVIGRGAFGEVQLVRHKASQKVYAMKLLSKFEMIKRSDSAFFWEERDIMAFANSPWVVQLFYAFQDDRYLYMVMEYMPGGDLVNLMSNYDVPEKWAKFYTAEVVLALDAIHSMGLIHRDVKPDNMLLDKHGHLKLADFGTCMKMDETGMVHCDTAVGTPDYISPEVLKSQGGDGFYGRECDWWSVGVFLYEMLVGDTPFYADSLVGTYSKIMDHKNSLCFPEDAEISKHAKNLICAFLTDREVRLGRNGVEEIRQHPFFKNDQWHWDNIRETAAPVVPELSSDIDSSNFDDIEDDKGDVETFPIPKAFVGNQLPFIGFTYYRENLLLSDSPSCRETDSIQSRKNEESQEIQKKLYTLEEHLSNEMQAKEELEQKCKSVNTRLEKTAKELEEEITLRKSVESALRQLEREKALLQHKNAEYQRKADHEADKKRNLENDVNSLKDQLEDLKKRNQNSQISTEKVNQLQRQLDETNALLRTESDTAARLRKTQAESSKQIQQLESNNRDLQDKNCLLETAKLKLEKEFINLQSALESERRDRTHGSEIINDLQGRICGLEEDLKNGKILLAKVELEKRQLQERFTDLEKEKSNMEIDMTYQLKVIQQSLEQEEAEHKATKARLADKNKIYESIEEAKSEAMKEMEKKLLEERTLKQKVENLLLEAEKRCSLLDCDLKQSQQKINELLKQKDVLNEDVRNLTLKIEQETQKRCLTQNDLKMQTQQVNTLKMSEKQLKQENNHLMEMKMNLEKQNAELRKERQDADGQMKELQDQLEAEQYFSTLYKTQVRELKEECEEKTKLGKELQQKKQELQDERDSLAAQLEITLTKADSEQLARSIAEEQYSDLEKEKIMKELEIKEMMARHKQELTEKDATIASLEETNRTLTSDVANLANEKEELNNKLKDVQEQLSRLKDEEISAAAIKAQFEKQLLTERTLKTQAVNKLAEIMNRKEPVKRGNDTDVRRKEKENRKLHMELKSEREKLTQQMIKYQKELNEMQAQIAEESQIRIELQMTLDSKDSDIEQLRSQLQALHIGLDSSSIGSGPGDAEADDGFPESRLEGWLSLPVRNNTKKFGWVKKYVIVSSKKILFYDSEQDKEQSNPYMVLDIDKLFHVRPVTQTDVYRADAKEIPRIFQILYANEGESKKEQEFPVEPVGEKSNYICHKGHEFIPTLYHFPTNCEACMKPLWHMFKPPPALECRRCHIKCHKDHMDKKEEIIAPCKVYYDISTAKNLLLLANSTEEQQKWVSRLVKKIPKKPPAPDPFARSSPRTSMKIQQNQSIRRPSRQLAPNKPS
inactive: [1] 0.043 | [2] -0.044 | [3] -0.106 | [4] -0.017 | entinostat 0.031 | vorinostat 0.08 | citarinostat 0.013 | silmitasertib 0.096 | [5] 0.017 | [6] 0.06

RELA (UniProt Q04206)
inactive: [1] -0.009 | [2] -0.06 | [3] -0.121 | [4] -0.016 | entinostat 0.019 | vorinostat 0.036 | citarinostat 0.079 | silmitasertib -0.029 | [5] -0.017 | [6] -0.002

RB1 (UniProt P06400)
inactive: [1] 0.11 | [2] -0.133 | [3] -0.072 | [4] -0.01 | entinostat 0.015 | vorinostat 0.05 | citarinostat 0.039 | silmitasertib 0.039 | [6] -0.038
active: [5] -0.241

RPP25L (UniProt Q8N5L8)
Sequence of UniProt Q8N5L8 (Q8N5L8 whole entry, looked up): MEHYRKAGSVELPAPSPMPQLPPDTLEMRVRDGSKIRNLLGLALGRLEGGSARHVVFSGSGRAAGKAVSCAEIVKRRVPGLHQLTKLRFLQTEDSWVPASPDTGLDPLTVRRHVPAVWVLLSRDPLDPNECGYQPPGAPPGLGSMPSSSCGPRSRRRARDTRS
inactive: [1] 0.003 | [2] -0.052 | [3] -0.012 | [4] -0.032 | entinostat -0.001 | vorinostat -0.014 | citarinostat -0.08 | silmitasertib 0.073 | [5] 0.183 | [6] -0.075

RNF220 (UniProt Q5VTB9)
Sequence of UniProt Q5VTB9 (Q5VTB9 whole entry, looked up): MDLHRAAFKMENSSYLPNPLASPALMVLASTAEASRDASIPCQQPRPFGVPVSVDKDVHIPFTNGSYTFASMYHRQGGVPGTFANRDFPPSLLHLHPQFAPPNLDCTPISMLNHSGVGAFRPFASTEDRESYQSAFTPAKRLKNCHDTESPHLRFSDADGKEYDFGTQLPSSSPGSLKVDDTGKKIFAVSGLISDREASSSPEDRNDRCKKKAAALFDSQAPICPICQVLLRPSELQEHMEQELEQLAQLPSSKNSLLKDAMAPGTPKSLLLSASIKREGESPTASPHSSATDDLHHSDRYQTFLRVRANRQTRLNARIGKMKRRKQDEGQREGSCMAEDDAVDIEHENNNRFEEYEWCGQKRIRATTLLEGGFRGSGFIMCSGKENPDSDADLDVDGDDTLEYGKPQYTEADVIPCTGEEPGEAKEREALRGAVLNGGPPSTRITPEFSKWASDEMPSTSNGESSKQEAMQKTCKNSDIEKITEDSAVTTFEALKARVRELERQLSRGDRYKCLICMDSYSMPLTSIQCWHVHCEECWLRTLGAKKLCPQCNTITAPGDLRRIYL
inactive: [1] 0.01 | [2] -0.019 | [3] -0.002 | [4] -0.06 | entinostat -0.037 | vorinostat 0.052 | citarinostat 0.043 | silmitasertib 0.025 | [5] -0.075 | [6] -0.038

SH3GLB2 (UniProt Q9NR46)
inactive: [1] -0.105 | [2] -0.13 | [3] -0.163 | [4] 0.004 | entinostat 0.069 | vorinostat 0.081 | citarinostat 0.059 | silmitasertib 0.015 | [5] -0.028 | [6] -0.13

RNASET2 (UniProt O00584)
inactive: [1] -0.082 | [2] -0.114 | [4] -0.033 | entinostat -0.012 | vorinostat -0.04 | citarinostat 0.074 | silmitasertib -0.018 | [5] -0.048 | [6] -0.102
active: [3] -0.285

RARS2 (UniProt Q5T160)
inactive: [1] 0.042 | [2] -0.035 | [3] -0.182 | [4] -0.043 | entinostat 0.03 | vorinostat 0.029 | citarinostat 0.048 | silmitasertib 0.006 | [5] -0.022 | [6] -0.053

SART3, A0A499FI31
inactive: [1] -0.011 | [2] -0.105 | [3] -0.175 | [4] -0.054 | entinostat 0.055 | vorinostat 0.1 | citarinostat 0.098 | silmitasertib 0.114 | [5] -0.136 | [6] -0.02

SLC18B1 (UniProt Q6NT16)
Sequence of UniProt Q6NT16 (Q6NT16 whole entry, looked up): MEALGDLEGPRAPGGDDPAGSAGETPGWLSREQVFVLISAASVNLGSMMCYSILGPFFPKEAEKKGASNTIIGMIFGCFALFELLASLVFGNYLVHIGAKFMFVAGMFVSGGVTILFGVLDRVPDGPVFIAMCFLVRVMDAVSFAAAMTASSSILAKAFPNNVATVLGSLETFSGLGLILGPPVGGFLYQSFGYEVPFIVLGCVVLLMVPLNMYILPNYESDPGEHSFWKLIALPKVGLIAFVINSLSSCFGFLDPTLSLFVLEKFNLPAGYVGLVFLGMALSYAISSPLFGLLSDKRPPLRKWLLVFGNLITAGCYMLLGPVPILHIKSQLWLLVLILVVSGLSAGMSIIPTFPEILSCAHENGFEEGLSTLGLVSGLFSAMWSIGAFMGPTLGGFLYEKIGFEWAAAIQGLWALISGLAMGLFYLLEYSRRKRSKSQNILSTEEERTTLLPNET
inactive: [1] -0.003 | [2] 0.022 | [3] -0.093 | [4] -0.025 | entinostat 0.038 | vorinostat -0.162 | citarinostat 0.019 | silmitasertib 0.076 | [5] 0.044 | [6] -0.044

SENP6 (UniProt Q9GZR1)
inactive: [1] 0.011 | [2] -0.009 | [3] -0.073 | [4] -0.023 | entinostat -0.019 | vorinostat -0.021 | citarinostat 0.04 | silmitasertib -0.118 | [5] 0.027 | [6] -0.049

RGS10 (UniProt O43665)
Sequence of UniProt O43665 (O43665 whole entry, looked up): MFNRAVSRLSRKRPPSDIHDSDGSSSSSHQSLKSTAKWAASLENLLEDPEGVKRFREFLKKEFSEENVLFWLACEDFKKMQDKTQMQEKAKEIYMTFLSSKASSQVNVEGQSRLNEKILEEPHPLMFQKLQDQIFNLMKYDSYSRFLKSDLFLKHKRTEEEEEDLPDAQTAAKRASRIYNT
inactive: [1] 0.077 | [2] 0.068 | [3] -0.037 | [4] 0.11 | entinostat 0.038 | vorinostat 0.054 | citarinostat 0.087 | silmitasertib 0.01 | [5] -0.057 | [6] 0.033

RRP9 (UniProt O43818)
Sequence of UniProt O43818 (O43818 whole entry, looked up): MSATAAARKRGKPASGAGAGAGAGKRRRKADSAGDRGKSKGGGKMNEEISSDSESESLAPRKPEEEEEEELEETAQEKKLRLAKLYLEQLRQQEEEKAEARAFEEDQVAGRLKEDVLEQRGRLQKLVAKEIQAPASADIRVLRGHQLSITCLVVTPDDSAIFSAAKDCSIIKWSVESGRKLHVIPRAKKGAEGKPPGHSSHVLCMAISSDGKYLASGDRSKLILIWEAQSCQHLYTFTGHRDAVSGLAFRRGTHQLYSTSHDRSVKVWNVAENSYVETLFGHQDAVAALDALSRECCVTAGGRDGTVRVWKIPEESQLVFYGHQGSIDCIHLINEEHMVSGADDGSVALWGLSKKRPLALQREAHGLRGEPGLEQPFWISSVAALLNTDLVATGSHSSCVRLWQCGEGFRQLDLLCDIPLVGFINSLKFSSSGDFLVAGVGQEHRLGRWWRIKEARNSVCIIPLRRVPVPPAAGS
inactive: [1] 0 | [2] 0.053 | [3] 0.14 | [4] 0.08 | entinostat -0.002 | vorinostat -0.035 | citarinostat 0.003 | silmitasertib 0.069 | [5] 0.112 | [6] -0.073

RPS16 (UniProt P62249)
inactive: [1] 0.086 | [2] 0.08 | [3] 0.182 | [4] 0.043 | entinostat -0.043 | vorinostat 0.017 | citarinostat -0.044 | silmitasertib -0.097 | [5] 0.093 | [6] -0.119

RBM12 (UniProt Q9NTZ6)
inactive: [1] -0.044 | [2] -0.062 | [3] -0.219 | [4] -0.106 | entinostat 0.133 | vorinostat 0.128 | citarinostat 0.107 | silmitasertib -0.026 | [5] -0.219 | [6] -0.002

RBM33 (UniProt Q96EV2)
inactive: [1] 0.019 | [2] -0.055 | [3] -0.024 | [4] 0.003 | entinostat 0.027 | vorinostat 0.037 | citarinostat 0.042 | silmitasertib 0.038 | [5] -0.003 | [6] -0.046
